In article PMC7862700, “An all-to-all approach to the identification of sequence-specific readers for epigenetic DNA modifications on cytosine” one finds binding signal data, which are given here for one sequence.

Common to all, as to assay: DAPPL (digital affinity profiling via proximity ligation, sequencing); 10 mM Tris-HCl pH 7.5, 50 mM NaCl, 1 mM DTT, 4% glycerol, room temperature, 30 min; GST-TFs on glutathione beads, 16-mer random dsDNA library, 0.1% formaldehyde crosslink after washing; high values mean tight binding
One experiment has as its target T1, FLI1 (Homo sapiens, UniProt Q01543 1-452).
T1 sequence: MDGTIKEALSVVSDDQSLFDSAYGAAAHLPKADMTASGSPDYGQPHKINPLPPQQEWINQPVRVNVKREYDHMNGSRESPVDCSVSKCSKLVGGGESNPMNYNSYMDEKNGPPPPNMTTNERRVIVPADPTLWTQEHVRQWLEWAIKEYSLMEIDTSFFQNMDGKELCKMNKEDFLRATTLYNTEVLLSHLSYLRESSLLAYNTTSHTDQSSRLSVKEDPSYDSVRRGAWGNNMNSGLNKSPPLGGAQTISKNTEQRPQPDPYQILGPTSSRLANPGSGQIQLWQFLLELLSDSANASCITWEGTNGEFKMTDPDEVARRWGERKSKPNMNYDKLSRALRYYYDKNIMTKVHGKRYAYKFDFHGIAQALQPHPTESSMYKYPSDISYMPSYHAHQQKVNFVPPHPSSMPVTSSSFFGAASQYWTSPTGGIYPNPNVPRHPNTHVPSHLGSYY
Particulars: protein: recombinant; tags: N-terminal GST; dsDNA, one strand shown. Summed up:
(§1)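 Each value of binding signal is a hexamer's read frequency for a factor divided by the same hexamer's frequency in the tag-only sample. Barcoded, bead-captured GST fusions of human transcription factors made in yeast were pooled with that sample and incubated with 200 nmole of a random double-stranded 16-mer DNA library in Tris/NaCl/DTT/glycerol buffer at room temperature for 30 min. Washing, 0.1% formaldehyde crosslinking, proximity ligation, PCR and Illumina NextSeq500 sequencing followed.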

The target in a further experiment is T2, ELK1 (Homo sapiens, UniProt P19419 1-428).
T2 sequence: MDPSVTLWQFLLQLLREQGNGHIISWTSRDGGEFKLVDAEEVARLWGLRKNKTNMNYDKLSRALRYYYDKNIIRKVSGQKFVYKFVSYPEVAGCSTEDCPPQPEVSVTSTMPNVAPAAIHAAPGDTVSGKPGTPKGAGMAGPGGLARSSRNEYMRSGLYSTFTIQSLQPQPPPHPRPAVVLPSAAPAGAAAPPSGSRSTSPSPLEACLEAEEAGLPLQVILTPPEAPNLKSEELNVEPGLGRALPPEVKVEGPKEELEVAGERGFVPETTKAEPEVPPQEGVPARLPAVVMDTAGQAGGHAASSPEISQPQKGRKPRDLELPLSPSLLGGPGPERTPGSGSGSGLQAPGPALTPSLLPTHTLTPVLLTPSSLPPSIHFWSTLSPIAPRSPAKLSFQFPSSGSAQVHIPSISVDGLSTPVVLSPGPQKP
Particulars: protein: recombinant; tags: N-terminal GST; dsDNA, one strand shown. Summed up:
as §1

The target of another experiment is T3, GABPA (Homo sapiens, UniProt Q06546 1-454).
T3 sequence: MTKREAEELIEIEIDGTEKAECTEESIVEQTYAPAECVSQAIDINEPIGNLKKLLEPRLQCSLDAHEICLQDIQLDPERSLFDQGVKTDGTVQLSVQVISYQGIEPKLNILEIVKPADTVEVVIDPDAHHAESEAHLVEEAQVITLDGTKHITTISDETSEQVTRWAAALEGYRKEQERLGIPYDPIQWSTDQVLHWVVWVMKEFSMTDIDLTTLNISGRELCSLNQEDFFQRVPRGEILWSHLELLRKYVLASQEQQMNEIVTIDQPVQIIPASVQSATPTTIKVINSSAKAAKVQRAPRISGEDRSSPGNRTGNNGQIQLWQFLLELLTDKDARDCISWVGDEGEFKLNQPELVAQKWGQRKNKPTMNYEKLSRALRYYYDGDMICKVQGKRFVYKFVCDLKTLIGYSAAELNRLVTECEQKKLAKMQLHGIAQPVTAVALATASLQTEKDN
Particulars: protein: recombinant; tags: N-terminal GST; dsDNA, one strand shown. Summed up:
as §1

Another experiment has as its target T4, ERG (Homo sapiens, UniProt P11308 1-479).
T4 sequence: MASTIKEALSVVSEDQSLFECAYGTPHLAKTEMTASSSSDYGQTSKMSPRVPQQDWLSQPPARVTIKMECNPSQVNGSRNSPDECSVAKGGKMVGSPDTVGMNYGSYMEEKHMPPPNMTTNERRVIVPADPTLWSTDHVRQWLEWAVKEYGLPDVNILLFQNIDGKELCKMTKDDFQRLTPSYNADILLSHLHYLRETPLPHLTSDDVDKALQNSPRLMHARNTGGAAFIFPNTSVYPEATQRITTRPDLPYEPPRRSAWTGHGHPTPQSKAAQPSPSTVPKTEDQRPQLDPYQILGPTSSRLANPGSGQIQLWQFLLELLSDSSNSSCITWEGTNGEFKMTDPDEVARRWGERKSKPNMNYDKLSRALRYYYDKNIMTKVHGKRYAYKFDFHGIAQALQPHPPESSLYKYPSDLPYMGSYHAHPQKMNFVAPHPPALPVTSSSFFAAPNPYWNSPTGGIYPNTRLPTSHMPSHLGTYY
Particulars: protein: recombinant; tags: N-terminal GST; dsDNA, one strand shown. Summed up:
as §1

The target of the next experiment is ELF1 (Homo sapiens, UniProt P32519 1-619). Particulars: protein: recombinant; tags: N-terminal GST; dsDNA, one strand shown. Summed up:
as §1

The next experiment deals with T5, EHF (Homo sapiens, UniProt Q9NZC4 1-300).
T5 sequence: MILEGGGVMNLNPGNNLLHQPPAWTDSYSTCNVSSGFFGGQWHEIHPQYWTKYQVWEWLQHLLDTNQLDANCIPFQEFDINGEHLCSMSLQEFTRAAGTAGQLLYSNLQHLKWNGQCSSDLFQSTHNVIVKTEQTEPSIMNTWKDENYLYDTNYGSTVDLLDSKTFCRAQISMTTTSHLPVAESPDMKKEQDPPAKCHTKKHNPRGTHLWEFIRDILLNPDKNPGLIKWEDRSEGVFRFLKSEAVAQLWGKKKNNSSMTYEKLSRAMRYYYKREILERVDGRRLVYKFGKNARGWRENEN
The settings on record: protein: recombinant; tags: N-terminal GST; dsDNA, one strand shown. In outline:
as §1

The target of another experiment is SPI1 (Homo sapiens, UniProt P17947 1-270). The settings on record: protein: recombinant; tags: N-terminal GST; dsDNA, one strand shown. In outline:
as §1

A further experiment deals with SPIB (Homo sapiens, UniProt Q01892 1-262). The settings on record: protein: recombinant; tags: N-terminal GST; dsDNA, one strand shown. Summed up:
as §1

The next experiment addresses T6, ELK3 (Homo sapiens, UniProt P41970 1-407).
T6 sequence: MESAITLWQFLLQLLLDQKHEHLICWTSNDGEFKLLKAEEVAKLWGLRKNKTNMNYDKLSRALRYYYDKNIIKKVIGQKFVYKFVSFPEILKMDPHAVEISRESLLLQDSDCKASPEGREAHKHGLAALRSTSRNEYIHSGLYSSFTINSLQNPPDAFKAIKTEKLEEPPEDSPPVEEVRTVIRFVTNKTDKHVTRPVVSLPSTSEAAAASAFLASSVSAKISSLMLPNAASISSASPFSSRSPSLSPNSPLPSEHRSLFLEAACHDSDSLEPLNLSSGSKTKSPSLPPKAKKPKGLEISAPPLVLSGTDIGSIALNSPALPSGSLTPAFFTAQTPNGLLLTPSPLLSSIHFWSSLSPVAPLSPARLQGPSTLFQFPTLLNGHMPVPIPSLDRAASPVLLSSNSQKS
Particulars: protein: recombinant; tags: N-terminal GST; dsDNA, one strand shown. Summed up: as §1

The next experiment deals with T7, FEV (Homo sapiens, UniProt Q99581 1-238).
T7 sequence: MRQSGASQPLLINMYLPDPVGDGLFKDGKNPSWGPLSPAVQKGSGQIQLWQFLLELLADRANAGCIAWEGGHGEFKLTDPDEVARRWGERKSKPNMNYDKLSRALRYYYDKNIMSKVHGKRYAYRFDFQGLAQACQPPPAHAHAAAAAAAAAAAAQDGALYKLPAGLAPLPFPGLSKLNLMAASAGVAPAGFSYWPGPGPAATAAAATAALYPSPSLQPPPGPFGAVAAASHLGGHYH
The settings on record: protein: recombinant; tags: N-terminal GST; dsDNA, one strand shown. Summed up: as §1

The target in another experiment is ETV5 (Homo sapiens, UniProt P41161 1-510). The settings on record: protein: recombinant; tags: N-terminal GST; dsDNA, one strand shown. In outline: as §1
ETV5, sequence (P41161 whole entry): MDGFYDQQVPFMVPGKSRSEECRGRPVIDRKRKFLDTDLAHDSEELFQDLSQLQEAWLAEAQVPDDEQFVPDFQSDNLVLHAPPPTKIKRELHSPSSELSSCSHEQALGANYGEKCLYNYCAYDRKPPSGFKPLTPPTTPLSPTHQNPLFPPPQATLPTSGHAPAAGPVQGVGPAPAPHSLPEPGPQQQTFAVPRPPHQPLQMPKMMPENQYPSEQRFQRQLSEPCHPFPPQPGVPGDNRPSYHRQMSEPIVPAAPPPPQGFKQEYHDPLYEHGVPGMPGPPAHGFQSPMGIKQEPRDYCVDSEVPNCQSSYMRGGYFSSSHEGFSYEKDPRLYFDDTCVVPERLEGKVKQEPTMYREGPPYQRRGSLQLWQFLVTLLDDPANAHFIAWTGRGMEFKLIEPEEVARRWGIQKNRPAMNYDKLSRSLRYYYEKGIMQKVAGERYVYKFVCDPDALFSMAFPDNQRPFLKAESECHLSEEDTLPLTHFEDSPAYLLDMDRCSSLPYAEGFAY
The next experiment concerns the target HSF1 (Homo sapiens, UniProt Q00613 1-529). Particulars: protein: recombinant; tags: N-terminal GST; chain copies: 3; dsDNA, one strand shown. Summed up:
as §1

The next experiment concerns the target ELF4 (Homo sapiens, UniProt Q99607 1-663). Particulars: protein: recombinant; tags: N-terminal GST; dsDNA, one strand shown. In outline: as §1
For another experiment, the target named is T8, ELK4 (Homo sapiens, UniProt P28324-2 1-405).
T8 sequence: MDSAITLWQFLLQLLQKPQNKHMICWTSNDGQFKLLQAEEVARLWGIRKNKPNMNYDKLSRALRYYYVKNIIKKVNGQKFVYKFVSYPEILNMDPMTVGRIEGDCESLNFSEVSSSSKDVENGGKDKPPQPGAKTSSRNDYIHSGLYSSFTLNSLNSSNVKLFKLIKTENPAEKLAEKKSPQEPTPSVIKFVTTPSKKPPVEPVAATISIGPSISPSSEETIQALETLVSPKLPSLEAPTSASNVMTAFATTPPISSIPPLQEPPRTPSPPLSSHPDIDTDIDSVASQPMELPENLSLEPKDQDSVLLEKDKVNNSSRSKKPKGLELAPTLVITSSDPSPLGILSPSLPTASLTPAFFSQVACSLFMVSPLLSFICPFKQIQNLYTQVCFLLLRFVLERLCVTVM
The settings on record: protein: recombinant; tags: N-terminal GST; dsDNA, one strand shown. In outline:
as §1

The next experiment deals with T9, ETV2 (Homo sapiens, UniProt O00321 1-342).
T9 sequence: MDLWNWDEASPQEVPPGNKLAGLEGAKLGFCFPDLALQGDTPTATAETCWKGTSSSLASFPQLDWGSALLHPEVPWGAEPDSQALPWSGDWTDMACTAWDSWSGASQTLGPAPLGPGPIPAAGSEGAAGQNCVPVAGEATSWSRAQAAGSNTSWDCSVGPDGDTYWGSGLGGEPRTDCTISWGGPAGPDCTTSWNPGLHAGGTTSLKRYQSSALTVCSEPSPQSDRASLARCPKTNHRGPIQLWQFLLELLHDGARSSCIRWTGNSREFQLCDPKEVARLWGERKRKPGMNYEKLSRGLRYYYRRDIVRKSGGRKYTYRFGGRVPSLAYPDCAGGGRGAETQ
Particulars: protein: recombinant; tags: N-terminal GST; dsDNA, one strand shown. Summed up:
as §1

Another experiment has as its target T10, ELF3 (Homo sapiens, UniProt P78545 1-371).
T10 sequence: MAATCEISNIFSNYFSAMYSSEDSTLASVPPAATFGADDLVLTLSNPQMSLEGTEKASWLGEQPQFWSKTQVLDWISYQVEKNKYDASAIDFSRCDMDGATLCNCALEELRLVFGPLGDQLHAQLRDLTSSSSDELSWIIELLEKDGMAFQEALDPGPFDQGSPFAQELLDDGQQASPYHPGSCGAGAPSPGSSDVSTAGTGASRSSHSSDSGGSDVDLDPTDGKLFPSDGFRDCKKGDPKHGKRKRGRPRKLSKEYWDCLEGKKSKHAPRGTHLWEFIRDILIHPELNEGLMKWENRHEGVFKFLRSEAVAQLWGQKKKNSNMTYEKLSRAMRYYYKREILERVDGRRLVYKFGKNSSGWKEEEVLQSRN
Particulars: protein: recombinant; tags: N-terminal GST; dsDNA, one strand shown. In outline:
as §1

The next experiment addresses CRX (Homo sapiens, UniProt O43186 1-299). The settings on record: protein: recombinant; tags: N-terminal GST; dsDNA, one strand shown. In outline: as §1
The next experiment concerns the target ETV1 (Homo sapiens, UniProt P50549 1-477). Particulars: protein: recombinant; tags: N-terminal GST; dsDNA, one strand shown. Summed up:
as §1

ELF1, sequence (P32519 whole entry): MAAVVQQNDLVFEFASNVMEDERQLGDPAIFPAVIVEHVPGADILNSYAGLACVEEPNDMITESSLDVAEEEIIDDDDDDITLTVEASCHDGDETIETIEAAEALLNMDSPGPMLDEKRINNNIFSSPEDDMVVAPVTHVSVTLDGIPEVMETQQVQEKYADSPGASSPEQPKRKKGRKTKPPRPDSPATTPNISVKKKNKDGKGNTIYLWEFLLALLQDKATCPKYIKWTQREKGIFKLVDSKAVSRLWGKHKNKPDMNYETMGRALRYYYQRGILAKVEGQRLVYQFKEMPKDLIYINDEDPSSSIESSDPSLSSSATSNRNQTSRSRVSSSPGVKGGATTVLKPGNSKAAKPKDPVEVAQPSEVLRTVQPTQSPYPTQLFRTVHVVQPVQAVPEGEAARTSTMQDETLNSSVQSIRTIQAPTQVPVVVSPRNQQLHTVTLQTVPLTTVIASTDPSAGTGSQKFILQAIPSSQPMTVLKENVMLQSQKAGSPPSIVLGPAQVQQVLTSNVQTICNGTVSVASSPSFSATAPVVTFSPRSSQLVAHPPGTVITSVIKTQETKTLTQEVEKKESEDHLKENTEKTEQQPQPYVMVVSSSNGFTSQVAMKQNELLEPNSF
ELF4, sequence (Q99607 whole entry): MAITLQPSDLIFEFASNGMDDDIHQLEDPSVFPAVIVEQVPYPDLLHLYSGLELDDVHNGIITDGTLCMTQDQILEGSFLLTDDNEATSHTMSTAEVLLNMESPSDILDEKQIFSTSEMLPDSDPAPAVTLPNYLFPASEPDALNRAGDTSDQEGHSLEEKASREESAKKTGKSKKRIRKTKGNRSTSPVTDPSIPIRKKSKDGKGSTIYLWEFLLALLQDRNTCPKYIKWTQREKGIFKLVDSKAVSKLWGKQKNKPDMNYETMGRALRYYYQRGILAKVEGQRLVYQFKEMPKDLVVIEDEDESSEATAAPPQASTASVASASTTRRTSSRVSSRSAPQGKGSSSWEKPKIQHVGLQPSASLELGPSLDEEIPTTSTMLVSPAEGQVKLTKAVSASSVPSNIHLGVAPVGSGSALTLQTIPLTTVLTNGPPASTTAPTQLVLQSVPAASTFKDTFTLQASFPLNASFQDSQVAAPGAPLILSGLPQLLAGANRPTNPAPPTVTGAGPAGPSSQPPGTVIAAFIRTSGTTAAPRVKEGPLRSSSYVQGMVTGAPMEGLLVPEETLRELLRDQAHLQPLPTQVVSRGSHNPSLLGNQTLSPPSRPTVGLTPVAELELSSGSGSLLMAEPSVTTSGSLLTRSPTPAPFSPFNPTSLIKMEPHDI
HSF1, sequence (Q00613 whole entry): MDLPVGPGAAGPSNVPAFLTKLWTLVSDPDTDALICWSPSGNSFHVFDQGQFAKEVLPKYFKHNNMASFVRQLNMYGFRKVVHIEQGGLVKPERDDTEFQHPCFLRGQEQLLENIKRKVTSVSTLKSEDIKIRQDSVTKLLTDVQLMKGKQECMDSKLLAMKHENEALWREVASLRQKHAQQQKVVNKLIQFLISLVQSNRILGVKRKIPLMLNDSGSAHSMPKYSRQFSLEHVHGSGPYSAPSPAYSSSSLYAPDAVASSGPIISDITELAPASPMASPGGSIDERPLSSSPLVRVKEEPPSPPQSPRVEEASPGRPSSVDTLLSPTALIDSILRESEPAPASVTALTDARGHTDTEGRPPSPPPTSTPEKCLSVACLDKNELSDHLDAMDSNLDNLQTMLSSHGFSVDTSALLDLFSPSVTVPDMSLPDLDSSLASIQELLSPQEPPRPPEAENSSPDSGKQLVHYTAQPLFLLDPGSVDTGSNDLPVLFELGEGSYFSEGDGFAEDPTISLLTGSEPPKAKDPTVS
SPIB, sequence (Q01892 whole entry): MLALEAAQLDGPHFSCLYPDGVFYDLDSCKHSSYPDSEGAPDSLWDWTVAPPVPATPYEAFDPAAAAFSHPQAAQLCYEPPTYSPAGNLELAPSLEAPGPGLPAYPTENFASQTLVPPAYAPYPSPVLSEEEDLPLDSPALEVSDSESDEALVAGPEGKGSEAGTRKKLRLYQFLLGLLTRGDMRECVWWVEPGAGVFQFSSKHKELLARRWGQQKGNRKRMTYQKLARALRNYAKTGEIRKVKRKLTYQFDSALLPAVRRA
ETV1, sequence (P50549 whole entry): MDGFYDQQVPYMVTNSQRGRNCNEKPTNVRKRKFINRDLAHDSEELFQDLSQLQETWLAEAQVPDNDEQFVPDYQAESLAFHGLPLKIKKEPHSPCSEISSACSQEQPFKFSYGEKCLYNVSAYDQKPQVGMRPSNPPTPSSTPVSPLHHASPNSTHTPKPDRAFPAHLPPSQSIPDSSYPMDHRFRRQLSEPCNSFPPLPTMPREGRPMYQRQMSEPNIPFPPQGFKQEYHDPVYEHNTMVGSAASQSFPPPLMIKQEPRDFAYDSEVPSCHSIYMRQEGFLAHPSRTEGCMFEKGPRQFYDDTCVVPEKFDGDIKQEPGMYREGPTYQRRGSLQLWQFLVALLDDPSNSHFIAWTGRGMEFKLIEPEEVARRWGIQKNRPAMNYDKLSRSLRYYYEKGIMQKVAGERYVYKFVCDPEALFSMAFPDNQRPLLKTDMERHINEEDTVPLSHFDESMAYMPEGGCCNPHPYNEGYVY
CRX, sequence (O43186 whole entry): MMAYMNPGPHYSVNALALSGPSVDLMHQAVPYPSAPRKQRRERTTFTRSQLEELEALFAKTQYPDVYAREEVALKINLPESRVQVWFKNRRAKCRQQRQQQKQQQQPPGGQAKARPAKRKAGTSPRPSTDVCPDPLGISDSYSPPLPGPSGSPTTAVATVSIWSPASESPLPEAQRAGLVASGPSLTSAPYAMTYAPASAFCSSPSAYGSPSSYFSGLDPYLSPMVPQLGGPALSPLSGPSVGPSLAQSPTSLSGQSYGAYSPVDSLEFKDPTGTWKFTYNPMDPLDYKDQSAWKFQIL

Take TACATT: the binding signal with FLI1 was 1.32 fold enrichment (6-mer frequency, TF over GST control); with ELK1, 1.17 fold enrichment (6-mer frequency, TF over GST control); with GABPA, 1.23 fold enrichment (6-mer frequency, TF over GST control); with ERG, 1.21 fold enrichment (6-mer frequency, TF over GST control); with ELF1, 1.26 fold enrichment (6-mer frequency, TF over GST control); with EHF it was 1.19 fold enrichment (6-mer frequency, TF over GST control). Besides, the binding signal with SPI1 was 1.14 fold enrichment (6-mer frequency, TF over GST control); with SPIB, 1.29 fold enrichment (6-mer frequency, TF over GST control); in the experiment with ELK3 it was 1.23 fold enrichment (6-mer frequency, TF over GST control); in the experiment with FEV, 1.19 fold enrichment (6-mer frequency, TF over GST control); with ETV5, 1.21 fold enrichment (6-mer frequency, TF over GST control); in the experiment with HSF1, 1.25 fold enrichment (6-mer frequency, TF over GST control). Also, the binding signal in the experiment with ELF4 is 1.24 fold enrichment (6-mer frequency, TF over GST control); in the experiment with ELK4, 1.09 fold enrichment (6-mer frequency, TF over GST control); in the experiment with ETV2, 1.17 fold enrichment (6-mer frequency, TF over GST control); with ELF3, 1.11 fold enrichment (6-mer frequency, TF over GST control); in the experiment with CRX, 1.25 fold enrichment (6-mer frequency, TF over GST control); in the experiment with ETV1, 1.16 fold enrichment (6-mer frequency, TF over GST control).
